Measurements from the supplement of paper PMC12636033.
± gives the standard deviation of the averaged measurements. The full ranking holds about 33,000 sequences; the median of “E-score (rank enrichment, -0.5 to 0.5)” is about -0.0028, and the highest 2% start at about 0.23. The sample as a whole holds a higher share of the highest values than the screen did.

tested on: 2Sb-muMax20 (muMax20 with two 1,3-bis(methyl)benzene Cys staples, A13C/A17C and Q88C/A92C, C-terminal Lys); assay: PBM 8-mer E-score (E-score (rank enrichment, -0.5 to 0.5)); higher = stronger preferential binding
Method: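 Protein binding microarray (universal PBM chip covering all 10-mers in fixed probe flanks) with chemically synthesized human Max(13-93) bHLH-LZ analogs (not full-length Max) bearing noncanonical residues (hArg, Tha, Aib, Nle at 65) and aromatic Cys staples. Read-out per 8-mer (and its reverse complement): E-score (rank-based enrichment, -0.5 to 0.5) and Z-score of median probe intensity.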

Row | Sequence | PBM 8-mer E-score
1 | GGGATCCC | -0.2 ± 0.043
2 | ACGCACAA | 0.0307 ± 0.012
3 | AATCCCCC | -0.219 ± 0.0031
4 | AGTAATAC | -0.0436 ± 0.038
5 | GCCACCCA | -0.0786 ± 0.049
6 | GGGTTGTA | 0.0272 ± 0.0033
7 | CTGTACAA | 0.0289 ± 0.12
8 | AGTTAATA | 0.184 ± 0.015
9 | CGAAGGCC | -0.212 ± 0.015
10 | AACGTGAC | 0.128 ± 0.0036
11 | ATTTTCCC | 0.17 ± 0.024
12 | GTTGAAAA | 0.103 ± 0.084
13 | CCTAAACC | 0.0137 ± 0.051
14 | ACCAATTC | -0.0487 ± 0.032
15 | TCGCAGCA | -0.185 ± 0.015
16 | AAGATCTA | -0.0269 ± 0.015
17 | ATTATCCA | 0.0946 ± 0.055
18 | ACACGTAG | 0.0467 ± 0.016
19 | ACATCATC | 0.0415 ± 0.031
20 | AAACGTGT | 0.0274 ± 0.017
21 | GGTTTGTA | 0.0375 ± 0.026
22 | CGAACCGA | -0.228 ± 0.013
23 | CCCCATAA | 0.3007 ± 0.003
24 | GGACAAAA | 0.0253 ± 0.017
25 | ATGGGGTG | 0.238 ± 0.0055

Row | Sequence | PBM 8-mer E-score
26 | GCGTACCA | -0.0976 ± 0.0064
27 | ATGTCTGC | -0.0456 ± 0.036
28 | CGCAAACG | -0.0619 ± 0.011
29 | GAGCCCAA | 0.238 ± 0.016
30 | AAGGGTCT | 0.00286 ± 0.1
31 | GCGCTGAC | 0.0819 ± 0.0047
32 | CAGAGCAG | -0.155 ± 0.026
33 | AATTAATA | 0.217 ± 0.011
34 | CGCCTCCG | -0.115 ± 0.014
35 | GCACCAGA | -0.126 ± 0.045
36 | GAGGGGCA | 0.0724 ± 0.043
37 | TACAGACA | 0.0665 ± 0.048
38 | CAAAACGA | 0.103 ± 0.0049
39 | AAGGCAAT | 0.0342 ± 0.0041
40 | AAAAGCCA | 0.0803 ± 0.036
41 | TGATGGCA | 0.0723 ± 0.063
42 | GTAATTAC | 0.2036 ± 0.0011
43 | GTCTTCAC | -0.127 ± 0.079
44 | AGCTCTAG | -0.0829 ± 0.017
45 | AATAAACA | 0.195 ± 0.025
46 | AATATACT | 0.0704 ± 0.03
47 | GTATTATA | 0.238 ± 0.024
48 | GAGTGCCA | -0.0641 ± 0.028
49 | ACATTCCA | -0.0113 ± 0.025
50 | TACTTCAA | 0.265 ± 0.047

Row | Sequence | PBM 8-mer E-score
51 | ACCACGAC | -0.0523 ± 0.04
52 | CTAATGTC | -0.0718 ± 0.018
53 | CATTGCCA | -0.0459 ± 0.045
54 | AATTGCTA | 0.268 ± 0.048
55 | ATGCATCG | 0.0238 ± 0.0075
56 | AGACCTAG | -0.205 ± 0.0049
57 | GTCTTCTA | 0.00543 ± 0.00074
58 | TAAATTCA | 0.111 ± 0.075
59 | AATTAAAG | 0.133 ± 0.025
60 | ATAGGAAT | -0.00103 ± 0.048
61 | GGCTATTA | 0.116 ± 0.04
62 | CCCGACAC | -0.0833 ± 0.071
63 | CGTTCTAC | 0.0207 ± 0.027
64 | ATATTAAA | 0.234 ± 0.046
65 | ATAGGGCG | 0.138 ± 0.0092
66 | CACAATAA | 0.0489 ± 0.053
67 | AGTATTTA | 0.195 ± 0.012
68 | AGTCTGAC | -0.0779 ± 0.015
69 | AACATGTC | 0.11 ± 0.051
70 | CGATACGA | -0.06 ± 0.12
71 | CTAGGGTA | -0.0583 ± 0.021
72 | TACTGGAA | 0.187 ± 0.013
73 | TAATGGGA | 0.147 ± 0.011
74 | CCCCCACA | -0.26 ± 0.052
75 | GCGCGCGA | 0.0594 ± 0.082

Row | Sequence | PBM 8-mer E-score
76 | GCCACCGA | -0.191 ± 0.0059
77 | TATCATAA | 0.181 ± 0.012
78 | CAGTTGAA | 0.0124 ± 0.054
79 | CACGTCCC | -0.161 ± 0.028
80 | TTCCCAAA | 0.0153 ± 0.013
81 | ATATATGA | 0.203 ± 0.014
82 | CCGCTGCC | -0.123 ± 0.029
83 | TCATCAAA | -0.124 ± 0.034
84 | AATTTTCC | 0.085 ± 0.0046
85 | ATTACCCC | 0.226 ± 0.0063
86 | GCAGGAAA | 0.00101 ± 0.013
87 | GCTAAAGA | 0.0447 ± 0.088
88 | AGTACGTA | 0.183 ± 0.018
89 | ATAAGAAC | 0.239 ± 0.022
90 | AGTGGGGA | 0.3126 ± 0.0004
91 | GACACATA | 0.0252 ± 0.086
92 | ACTACTAC | 0.0819 ± 0.046
93 | GATACTCC | -0.0231 ± 0.06
94 | AAGTTTAG | 0.193 ± 0.079
95 | ATAACTTG | 0.253 ± 0.032
96 | CAACCCCG | -0.0958 ± 0.017
97 | ATAGGCAA | 0.248 ± 0.061
98 | ATAAAGTA | 0.166 ± 0.053
99 | AGTAGGGA | 0.0636 ± 0.013
100 | AGAGGCCC | -0.0713 ± 0.025

Row | Sequence | PBM 8-mer E-score
101 | AAAGTGTA | 0.185 ± 0.019
102 | CTGTATTA | -0.0311 ± 0.058
103 | TTATATAA | 0.241 ± 0.086
104 | CGAATGTC | -0.0317 ± 0.0078
105 | GTATAATA | 0.226 ± 0.012
106 | GAGCAATC | -0.0835 ± 0.0098
107 | GTAATTTA | 0.0825 ± 0.086
108 | CATAATAA | 0.123 ± 0.049
109 | ATGAAATG | 0.277 ± 0.066
110 | CTGTTTCC | -0.0107 ± 0.033
111 | AATGCAAC | 0.0741 ± 0.045
112 | ACCGTCAG | -0.115 ± 0.051
113 | AATTGAAT | 0.229 ± 0.021
114 | CCTCATTA | 0.251 ± 0.052
115 | ATAAGAAT | 0.104 ± 0.022
116 | CCCCACAC | 0.19 ± 0.13
117 | TGCCCCAA | 0.304 ± 0.012
118 | CATTGTAG | 0.033 ± 0.059
119 | TGCACTAA | 0.102 ± 0.019
120 | AGTTGGGA | -0.0331 ± 0.025
121 | AGCTCAAG | -0.0222 ± 0.065
122 | CACAACAA | 0.212 ± 0.0096
123 | AGGCAGGC | -0.109 ± 0.057
124 | GCCCCCCC | -0.18 ± 0.13
125 | ACGTGGCT | 0.291 ± 0.048

Row | Sequence | PBM 8-mer E-score
126 | GTTGATGA | 0.108 ± 0.0079
127 | CATTACCC | -0.0464 ± 0.014
128 | CGTATACC | -0.123 ± 0.0037
129 | ACGCTTAC | -0.00865 ± 0.0059
130 | AGGGCGGA | -0.228 ± 0.016
131 | GCACACAC | -0.0369 ± 0.062
132 | AAGGTAAG | -0.0254 ± 0.00071
133 | CGGATTCC | -0.0954 ± 0.031
134 | CATTCATA | 0.264 ± 0.046
135 | CTTAATGC | 0.234 ± 0.011
136 | TCCACAGA | -0.0264 ± 0.053
137 | TACCGAGA | -0.0899 ± 0.043
138 | AACCGTGC | -0.0303 ± 0.0035
139 | ATATCCGC | -0.0334 ± 0.094
140 | TCGCGTCA | -0.0876 ± 0.026
141 | TCCCGCCA | -0.0896 ± 0.035
142 | GTAGTGAA | 0.206 ± 0.042
143 | CTTAATAC | 0.244 ± 0.042
144 | CCCACCCG | 0.335 ± 0.042
145 | TCCTAAGA | -0.186 ± 0.031
146 | GGACACAC | -0.0301 ± 0.051
147 | GTGCCCGA | -0.169 ± 0.03
148 | ACACGTAC | 0.0764 ± 0.051
149 | AATCACAA | 0.166 ± 0.021
150 | GTGGGATA | 0.274 ± 0.071

Row | Sequence | PBM 8-mer E-score
151 | GATCATAA | 0.278 ± 0.0031
152 | CACATGTC | -0.0158 ± 0.02
153 | TAATAACA | 0.0232 ± 0.011
154 | CACCATTA | -0.044 ± 0.042
155 | TTACAAAA | 0.181 ± 0.03
156 | CCCCGCCC | 0.355 ± 0.037
157 | AATACGAT | 0.0313 ± 0.056
158 | ATACTGCG | 0.0194 ± 0.043
159 | CGTGCATA | 0.165 ± 0.016
160 | AAAAATAT | 0.16 ± 0.01
161 | CCTAGAGC | -0.0448 ± 0.0096
162 | CATAGATA | 0.277 ± 0.041
163 | CCCCCGCC | -0.0601 ± 0.073
164 | AGTGGGAT | 0.293 ± 0.031
165 | AGCACGTG | 0.431 ± 0.0076
166 | ATTGGGGA | 0.244 ± 0.0088
167 | CGGTATAA | 0.127 ± 0.043
168 | CCTATAGC | 0.264 ± 0.036
169 | CATGTTCA | 0.151 ± 0.025
170 | ATATCATA | 0.239 ± 0.055
171 | AGGGAAAG | 0.06 ± 0.037
172 | AAAACCAC | 0.121 ± 0.013
173 | AATAGAGC | 0.0926 ± 0.04
